Measured values: PubChem BioAssay (Tox21)
Inconclusive results are not listed. Active and inactive are the calls of the source. Unless noted, calls come from the whole dose curve; as a rule, active = well fitted curve in the direction sought with a large enough effect in the repeat runs; inconclusive = weak or mixed curves; inactive = no such curve, though single readings can be large; an effect the other way counts as inactive or inconclusive.

Key:
[1] = qHTS assay to identify small molecule antagonists of the estrogen receptor alpha (ER-alpha) signaling pathway using the BG1 cell line in the presence of 0.1 nM 17-beta-estradiol - cell viability counter screen (AID 1259241); note: nearly all actives have a fitted effect of over 40% in size
How it was run: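 VM7Luc4E2 cells (endogenous full-length ER-alpha, 4xERE-luciferase), cultured 5 days in charcoal-stripped serum, exposed to compounds with 0.1 nM 17beta-estradiol (final) for 22 hr at 37C. Viability read in same wells as live-cell protease fluorescence after 30 min.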

[2] = qHTS assay to identify small molecule antagonists of the androgen receptor (AR) signaling pathway using the MDA cell line in the presence of 0.5 nM R1881 - cell viability counter screen (AID 1259242); note: nearly all actives have a fitted effect of over 45% in size
How it was run: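 Cytotoxicity toward MDA-kb2 cells is measured by CellTiter-Fluor live-cell protease fluorescence after 16 hr compound exposure at 37C in the presence of 0.5 nM R1881 stimulator.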

[3] = qHTS assay to identify small molecule HDAC inhibitors (AID 1259364); note: top concentration of the series differs between compounds; nearly all actives have a fitted effect of over 45% in size
How it was run: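 Homogeneous cell-based luminescent assay of endogenous class I/II HDAC activity; HCT-116 cells, 2 h compound exposure, 30 min HDAC-Glo development at RT.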

[4] = qHTS assay to identify small molecule HDAC inhibitors - cell viability counter screen (AID 1259365); note: series mostly up to about 92 µM; nearly all actives have a fitted effect of over 50% in size
How it was run: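 Wild-type HCT-116 cells, 1,500/well, cultured overnight, then compound-treated 2 h at 37 C. Viability measured as ATP luminescence with CellTiter-Glo after 30 min at room temperature.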

[5] = qHTS assay to identify small molecule agonists of the sonic hedgehog signaling (Shh) pathway - cell viability counter screen (AID 1259366); note: nearly all actives have a fitted effect of over 50% in size
How it was run: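 NIH/3T3-derived Gli1-Luc reporter cells, 2,000 per well, received compound after 4 h and were treated about 23 h at 37C. Viability measured in the same wells by CellTiter-Fluor fluorescence after 1 h.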

[6] = qHTS assay to identify small molecule antagonists of the sonic hedgehog signaling (Shh) pathway - cell viability counter screen (AID 1259367); note: nearly all actives have a fitted effect of over 55% in size
How it was run: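 After a 4 hr settling period, 3T3 Gli1-Luc cells were treated with DMSO-dissolved chemicals and conditioned medium, kept 24 hr at 37C in 5% CO2, and assayed for viability by CellTiter-Fluor fluorescence following 1 hr reagent incubation.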

[7] = qHTS assay to identify small molecule agonists of the sonic hedgehog signaling (Shh) pathway (AID 1259368; calls by dose curve;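 note: NIH/3T3-derived 3T3Gli1-Luc cells carrying a stable Gli1-driven firefly luciferase reporter; series mostly up to about 92 µM; nearly all actives have a fitted effect of over 15% in size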)
How it was run: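 Steps: seed 3T3 Gli1-Luc cells, incubate 4 hr at 37 C, pin-transfer compounds in DMSO alongside a positive control, incubate 24 hr, add luciferase detection reagent, wait 30 min at room temperature, read luminescence.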

[8] = target: Estrogen receptor (Homo sapiens) (UniProt P03372); test: qHTS assay to identify small molecule antagonists of the estrogen receptor alpha (ER-alpha) signaling pathway using the BG1 cell line in the presence of 0.1 nM 17-beta-estradiol (AID 1259244); note: nearly all actives have a fitted effect of over 50% in size
Chain of Estrogen receptor (Homo sapiens) (P03372 whole entry, looked up): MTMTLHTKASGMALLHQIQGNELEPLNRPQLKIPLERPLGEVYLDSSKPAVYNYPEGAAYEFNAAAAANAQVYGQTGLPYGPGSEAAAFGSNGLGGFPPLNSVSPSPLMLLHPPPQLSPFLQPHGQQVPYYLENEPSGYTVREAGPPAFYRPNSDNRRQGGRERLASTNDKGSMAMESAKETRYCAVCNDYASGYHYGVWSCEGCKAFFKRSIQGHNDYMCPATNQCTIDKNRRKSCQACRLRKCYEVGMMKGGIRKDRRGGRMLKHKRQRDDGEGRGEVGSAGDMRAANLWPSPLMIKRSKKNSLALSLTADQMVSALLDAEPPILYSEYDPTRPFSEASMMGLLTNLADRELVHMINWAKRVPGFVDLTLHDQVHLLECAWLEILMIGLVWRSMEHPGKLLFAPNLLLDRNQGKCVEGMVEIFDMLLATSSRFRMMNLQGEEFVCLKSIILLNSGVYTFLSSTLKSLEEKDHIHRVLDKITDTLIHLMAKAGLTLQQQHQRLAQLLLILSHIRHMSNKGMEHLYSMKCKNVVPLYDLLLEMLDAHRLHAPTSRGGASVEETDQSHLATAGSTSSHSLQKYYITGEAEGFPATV
How it was run: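 After 5 days in hormone-depleted medium (charcoal-stripped serum, no phenol red), VM7Luc4E2 cells were seeded, incubated 24 h, then co-treated with compound and 0.1 nM (final) estradiol for 22 h before luminescence detection.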

Measured: Potency

CCCCCCCCCCCCSC
inactive: [1] | [2] | [3] | [4] | [5] | [6] | [7]

O=C(c1ccccc1)C1(O)CCCCC1
inactive: [1] | [2] | [3] | [4] | [5] | [6] | [7]

CCO[Si](OCC)(OCC)c1ccccc1
inactive: [1] | [2] | [3] | [4] | [5] | [6] | [7]

c1coc(CNc2ncnc3nc[nH]c23)c1
inactive: [1] | [2] | [4] | [5] | [6] | [7]

O=S(=O)(O)c1cccc2ccccc12
inactive: [1] | [2] | [3] | [4] | [5] | [6] | [7]

CN(C)CCCCCCN(C)C
inactive: [3] | [4] | [5] | [6] | [7]

O=C1NC(=O)C2CC=CCC12 (stereo not drawn)
inactive: [1] | [2] | [3] | [4] | [5] | [6] | [7]

Clc1cc(Cl)c(Cl)nc1Cl
inactive: [1] | [2] | [3] | [4] | [5] | [6] | [7]

C1CCC2=NCCCN2CC1
inactive: [1] | [2] | [3] | [5] | [6] | [7]

C=C(C)C(=O)OCC1CCCO1 (stereo not drawn)
inactive: [1] | [2] | [3] | [4] | [5] | [6] | [7]

C=CN1CCCCCC1=O
inactive: [1] | [2] | [3] | [4] | [5] | [6] | [7]

OCCc1ccccn1
inactive: [1] | [2] | [3] | [4] | [5] | [6] | [7]

CC1(C)[C@@H]2CC[C@@]1(C)[C@H](O)C2
inactive: [1] | [2] | [3] | [5] | [6] | [7]

CCN1CCOCC1
inactive: [1] | [2] | [3] | [4] | [5] | [6] | [7]

O=C(O)CC(C(=O)O)S(=O)(=O)O (stereo not drawn)
inactive: [2] | [8] | [3] | [4] | [5] | [6] | [7]

CC(C)[C@H]1CC[C@@H](C)CC1=O
inactive: [1] | [2] | [3] | [4] | [5] | [6] | [7]

CCN(C=O)CC
inactive: [1] | [2] | [3] | [5] | [6] | [7]

O=C(O)CNC(=O)c1ccc(CO)o1
inactive: [1] | [2] | [3] | [5] | [6] | [7]

CCCCCCCCN1CCCC1=O
inactive: [1] | [2] | [3] | [4] | [5] | [6] | [7]

CC(C)C(=O)OC(=O)C(C)C
inactive: [1] | [2] | [3] | [5] | [6] | [7]

CNCCO
inactive: [1] | [2] | [3] | [4] | [5] | [6] | [7]

Nc1ccccn1
inactive: [1] | [2] | [3] | [4] | [5] | [6] | [7]

Cc1nc(C2CCCCC2)c(-c2ccc(S(N)(=O)=O)c(F)c2)o1
inactive: [1] | [2] | [3] | [5] | [6] | [7]

CC12CCC(C(=O)C1=O)C2(C)C (stereo not drawn)
inactive: [1] | [2] | [3] | [5] | [6] | [7]

CCCn1cc[n+](C)c1C
inactive: [1] | [2] | [3] | [4] | [5] | [6] | [7]

COc1cc2c(cc1OC)-c1cc3ccc(OC)c(OC)c3c[n+]1CC2
inactive: [1] | [3] | [5] | [6] | [7]

CC(C)(C#N)Nc1nc(Cl)nc(NC2CC2)n1
inactive: [1] | [2] | [3] | [4] | [5] | [6] | [7]

NO
inactive: [1] | [2] | [3] | [4] | [5] | [6] | [7]

CC(C#N)(CCC(=O)O)N=NC(C)(C#N)CCC(=O)O (stereo not drawn)
inactive: [1] | [2] | [3] | [4] | [5] | [6] | [7]

CCC(=O)OCc1ccccc1
inactive: [1] | [2] | [3] | [4] | [5] | [6] | [7]
